Results as given in PubChem BioAssay AID651687 (Broad Institute, 2012).
The campaign covered roughly 350,000 compounds. About 600 (0.17%) were called active. This excerpt belongs to a sample that is enriched for actives. Unmarked numbers belong to inactive results.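 Rule for the calls: active = every replicate shows inhibition of at least 40%; inconclusive = mean inhibition at least 40% but some replicate below; inactive = the rest.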

Assay: inhibitors of PGC1a acetylation signal, primary screen, cell-based, U2OS, AlphaScreen, inhibitor mode (AID 651687);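 note: 0% = neutral control wells and 100% = positive control wells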
Details: AlphaScreen anti-acetyl-lysine, at 15.6 µM, active compounds read high

For `CCC(C)(O)C(=O)OC1C(=O)OC2CC3C(C)=CC(=O)C(O)C3(C)C3C4(O)OCC23C1C(C)C4O` (stereo not given), the inhibition was 80% (active).
In the case of `COC1C(O)C(C)OC(OC2CCC3(C=O)C(CCC4C3CCC3(C)C(C5=CC(=O)OC5)CCC43O)C2)C1O` (stereo not given), the inhibition is reported as 82.1% (active).
For `c1ccc(C(CN2CCCCC2)c2ccccc2)cc1`, the inhibition was 40.7% (active).

In order of falling inhibition:
1. O=c1[nH]c2ccccc2n1C1CCN(C(c2ccccc2)c2nnnn2Cc2ccccc2)CC1 (stereo not given)  10.6%
2. COC(=O)C(c1ccccc1)N1CCCCCC1 (stereo not given)  5.94%
3. OC[C@@H]1[C@H]2c3ccccc3NC[C@H]2N1Cc1cccnc1  3.98%
4. O=C(Cc1ccncc1)N1CCCCN2[C@@H](CO)[C@H](c3ccc(-c4ccncc4)cc3)[C@@H]2C1  1.83%
5. O=C(NCC1=C(c2ccc3ccccc3c2)C[C@@H]2CC[C@H]1N2Cc1ccco1)c1cccs1  -0.267%
6. N#Cc1cccc(-c2ccc([C@H]3[C@@H](CO)N4CCCCN(C(=O)Cc5cccnc5)C[C@@H]34)cc2)c1  -1.39%
7. CCOC(=O)c1cccc(C2=C(CNC(=O)c3ccncc3)[C@H]3CC[C@@H](C2)N3Cc2ccccc2)c1  -1.43%
8. COC(=O)C[C@@H]1CC[C@@H]2NC[C@@H](O)COC[C@H]2O1  -2.11%
9. O=C(c1ccccc1)C(O)(CN1CCCCC1)c1ccccc1 (stereo not given)  -2.16%
10. O=C(Cc1ccncc1)N1CCCCN2[C@H](CO)[C@@H](c3ccc(C#CC4(O)CCCC4)cc3)[C@H]2C1  -7.38%
11. O=C(Cc1cccnc1)N1CCCCN2[C@@H](CO)[C@H](c3ccc(C#CC4CCCC4)cc3)[C@@H]2C1  -10.8%
12. COC(=O)C1=C(c2ccc(OCc3ccccc3)cc2)C[C@@H]2CC[C@H]1N2C(=O)NCc1cccc(F)c1  -39.8%
